Measurements: the supplement of paper PMC6555819

tested on: PPARg:RXRa 90nM:30nM, anti-RXR (NR concentration 90 nM, RXRa partner concentration 30 nM); assay: PBM binding z-score (relative to random genomic background probes); higher = stronger binding; sequences stand for … in GC…GCGATTGACAGCGTAGAATGAAGG
Outline: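 Regression normalization was applied to scanned fluorescence from custom Agilent 4×180K protein-binding microarrays. Before scanning, arrays were incubated 1 h with ligand-free nuclear receptor dimers, and binding was detected with antibodies against each partner (one per run). Binding z-scores use the random background probes as reference.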

| Sequence | PBM binding z-score |
| --- | --- |
| CGTCCAAGGTCAAAGGTCACTGAAGAGATGACGG | 11.1 |
| CAAACTAGGTCACGAAAGGGCAAAGTCGAATGAC | 8.08 |
| CGAACTAGGTCACCAGGACCGTGAAGAGGTTGGA | 6.42 |
| CGTCCAAGGTCAATTCTAGGTCAGTGAAAGCATT | 3.25 |
| CGTCCAACGTCAAGGTCAGTGAAAGAGACTCGAA | -0.211 |
| TAGCCTAGGTCATGGGCCAGTTTACCACGCGAAC | 2.88 |
| CGAACTAGGTCACAGGACAGTGAAAGGCGACGTA | 7.31 |
| ATATGTAGGTCATCGGGTCATTCAGTTTGCGCAT | 8.81 |
| CGAACTAGGTCCTTGACAGGACAGTGAATAGTAA | -0.145 |
| AAAATGAGGTTAAGATCAGGGAAACAGAATACAT | 2.41 |
| GCTTACGGGTCAAAGGTTATAGTATGAATAGAAT | 9.75 |
| CGAACTAGCTCAAGGACAGTGAATCTCCGCACGC | -0.661 |
| CGCACTAGGTCACCAGGACAGTGAAGAGGTTGGA | 6.23 |
| CAAACCAGGTCACGAAAGGTCAAAGTCGAATGAC | 7.6 |
| ATACCAAGGTGATCGTGAGTTCGTTGATACTAAC | -0.0417 |
| ACTAGTGGGTCAGCTGAGGTCACACACAATTCGG | 4.86 |
| CAAGCTAGGTCAAGAGGTCAAAGTCCGCTTCCCG | 6.31 |
| GCTATTAGGTGAAAGGGCAACCGAATGATTCTCG | 9.84 |
| CCGACTGGGGCAAAGGTTACGATACTCAGTACGA | 11.7 |
| GGAACTAGGGCAAAGTTGATAGCATCTGTCGACG | 9.67 |

| Sequence | PBM binding z-score |
| --- | --- |
| CCTACTGGGCCAAAAAGGCCATTGATGCCGATAA | 0.151 |
| CCTACTGGGCCACGAAAGGTCCTTGATTCAGTGA | 0.635 |
| CGAACTAGGTCAAAGGACAGTGTAAGGCGACGTA | 8.83 |
| ACTAGTTGTTCAGCTGAGGTCACACACAATTCGG | 1.03 |
| CGTCTAAGGTCAGCAGGTCAGTGAAAGCGACGTG | 4.03 |
| CCTACTGGGCCAAGGTCATAGATCAGTCAAAGCA | 3.84 |
| TAGCCTAGGTCATTGGGCCAGTATAGTACGCATC | 2.75 |
| CAACCTAGGTCACGAAAGGTCAAAGTCGAATGAC | 6.39 |
| ATATGTAGGTGAGGGTCATTCAGAAAGTAGGGAA | 6.5 |
| ATCGAAAGGTCGAAAGTGAGTATACCCACCCGAA | 2.05 |
| GATTCAGGGTCAGCTAGAGGCCAGAGTATGGAAA | 3.05 |
| CGATCTAGGTCACCAGGACAGTGAAGAGGTTGGA | 6.26 |
| CTAACTAGGTCACCGGAAGGTCAAAGTCCGCATG | 7.67 |
| CGTCCAAGGTCAGCAGGTGAGTGAAAGCGACGTG | 2.24 |
| TCTGCTTGGTCAACGATGGTCAGCTAATCTGCTA | 0.96 |
| CAAACTAGGTCACGAAAGGTCAACGTCGAATGAC | 9.28 |
| CGTCCAAGGTCAATGCTAGCTCAGTGAAAGCATT | 2.62 |
| GCTGCAAGGTCAACTGATGGTCAGCTAAAGCTCG | 3.97 |
| TAGCCTAGGTCATTCAGGGGCCAGAATAGAAAGC | 1.44 |
